Test [1] can be described thus: E. coli DRC41 culture turbidity changes, primary screen, E. coli filamentation inducer project, strain DRC41, OD650, 48 h (AID 1152).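 Note: E. coli MC1000 strain DRC41 lacking acrAB efflux pump and sulA.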 As to conditions: E. coli DRC41 (acrAB sulA), higher = more signal, called active from +8 up or from −8 down.
The nature of test [2]: small-molecule binders of probe aLefty1, primary screen, biochemical, small-molecule microarray, 635/667 nm fluorescence (AID 1153).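 Note: score merges spot fluorescence with signal-to-noise ratio from the scanned slide images.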 The settings on record: higher = more signal.
Test [3] in a line: PSAC antagonists in infected red cells, primary screen, cell-based, P. falciparum Indochina, OD700, 1 h (AID 1154). The settings on record: P. falciparum Indochina infected RBC osmotic lysis, higher = more signal, called active from +8 up or from −8 down.
The nature of test [4]: PSAC antagonists in infected red cells, primary screen, cell-based, P. falciparum Indochina, OD700, 2 h (AID 1155).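 Note: lysis reports solute entry through the parasite surface anion channel PSAC; channel blockers reduce lysis of infected cells.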 As to conditions: P. falciparum Indochina infected erythrocytes, osmotic lysis OD700; higher = more signal, called active from +8 up or from −8 down.
Test [5] in a line: osmotic lysis modulators in infected erythrocytes, primary screen, PSAC antagonist project, cell-based, P. falciparum Indochina, OD700, 3 h (AID 1156). The settings on record: higher = more signal, called active from +8 up or from −8 down.
A short description of test [6]: PSAC antagonists in infected red cells, primary screen, cell-based, P. falciparum Indochina, OD700, 18 h (AID 1157). As to conditions: P. falciparum Indochina infected erythrocytes, osmotic lysis OD700, 18 h; higher = more signal, called active from +8 up or from −8 down.
A short description of test [7]: modulators of S6 phosphorylation in cells, primary screen, cell-based, A549, cytoblot, luminescence, serum-stimulated (AID 1158).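 Note: serum-stimulated A549 lung adenocarcinoma cells; signal is phosphorylated S6 detected by cytoblot immunostaining with HRP secondary.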 As to conditions: A549 phospho-S6 cytoblot, 5 h, higher = more signal.
Test [8] deals with NADPH oxidase 2 (Homo sapiens) (UniProt P04839). As to the kind of experiment: NOX2-dependent H2O2 signal modulators, primary screen, NOX inhibitor project, cell-based, HEK293-NOX2, PMA-stimulated, Amplex Red fluorescence (AID 1159). Note: test concentration not given here. As to conditions: 45 min, higher = more signal, called active from +8 up or from −8 down.
For test [9], the target named is NADPH oxidase 4 (Homo sapiens) (UniProt Q9NPH5). As to the kind of experiment: NOX4-dependent H2O2 signal modulators, primary screen, NOX inhibitor project, cell-based, HEK293-NOX4, tetracycline-induced, Amplex Red fluorescence (AID 1160). As to conditions: 45 min, higher = more signal, called active from +8 up or from −8 down.
The target in test [10] is NADPH oxidase 5 (Homo sapiens) (UniProt Q96PH1). Briefly: NOX5-dependent H2O2 signal modulators, primary screen, NOX inhibitor project, cell-based, HEK293-NOX5, Amplex Red fluorescence (AID 1161). As to conditions: HEK293-NOX5, ionomycin, 45 min, higher = more signal.
Test [11] is described as follows: A549 cell viability effects, profiling panel, calcein-AM fluorescence, 48 h, basal (AID 1162). Note: test concentration not given here. As to conditions: higher = more signal.
Test [12] in a line: adipocyte viability effects, profiling panel, cell-based, 3T3-L1 adipocytes, calcein-AM fluorescence, 48 h, basal (AID 1163). Note: test concentration not given here. As to conditions: 3T3-L1 adipocytes viability, higher = more signal.
Test [13] can be described thus: HepG2 cell viability effects, profiling panel, calcein-AM fluorescence, 48 h, basal (AID 1164). Note: test concentration not given here. As to conditions: higher = more signal.
The nature of test [14]: MM1S cell viability effects, profiling panel, calcein-AM fluorescence, 48 h, basal (AID 1165).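 Note: viability of MM1S multiple myeloma cells under basal unstimulated conditions; test concentration not given here.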 The settings on record: higher = more signal.
Test [15] is described as follows: basal RPMI8226 viability, no added stimulus, profiling panel, cell-based, calcein-AM fluorescence, 48 h, PK04 Diversity Set (AID 1166).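 Note: cells grown under basal conditions without added stimulus; test concentration not given here.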 As to conditions: RPMI8226 myeloma viability, higher = more signal.
Test [16] is described as follows: basal HepG2 mitochondrial membrane potential changes, profiling panel, cell-based, JC-1 fluorescence, 24 h, 100 nL compound (AID 1167). Note: test concentration not given here. The settings on record: higher = more signal.
Test [17] can be described thus: basal 3T3-L1 adipocyte mitochondrial potential changes, profiling panel, cell-based, JC-1 fluorescence, 3T3-L1 adipocytes, 24 h, 100 nL compound (AID 1168). Note: test concentration not given here. The settings on record: JC-1 mitochondrial fluorescence, higher = more signal, called active from +8 up or from −8 down.
Test [18] in a line: basal RPMI8226 mitochondrial membrane potential changes, profiling panel, cell-based, JC-1 fluorescence, 24 h, 100 nL compound (AID 1169). Note: test concentration not given here. As to conditions: RPMI8226 myeloma, JC-1 mitochondrial potential fluorescence, higher = more signal.
Test [19] in a line: basal MM1S mitochondrial membrane potential changes, profiling panel, cell-based, JC-1 fluorescence, 24 h, 100 nL compound (AID 1170). Note: test concentration not given here. As to conditions: higher = more signal.
A short description of test [20]: A549 lung cancer cell viability effects, profiling panel, resazurin fluorescence, 24 h, PK04 Diversity Set (AID 1171). Note: test concentration not given here. As to conditions: higher = more signal, called active from +8 up or from −8 down. On the technique in general: The colour change of resazurin is a common sign of viable cells or microbes.

Calls of active or inactive are those of the source.

NADPH oxidase 5 (Homo sapiens), sequence (Q96PH1 whole entry, looked up): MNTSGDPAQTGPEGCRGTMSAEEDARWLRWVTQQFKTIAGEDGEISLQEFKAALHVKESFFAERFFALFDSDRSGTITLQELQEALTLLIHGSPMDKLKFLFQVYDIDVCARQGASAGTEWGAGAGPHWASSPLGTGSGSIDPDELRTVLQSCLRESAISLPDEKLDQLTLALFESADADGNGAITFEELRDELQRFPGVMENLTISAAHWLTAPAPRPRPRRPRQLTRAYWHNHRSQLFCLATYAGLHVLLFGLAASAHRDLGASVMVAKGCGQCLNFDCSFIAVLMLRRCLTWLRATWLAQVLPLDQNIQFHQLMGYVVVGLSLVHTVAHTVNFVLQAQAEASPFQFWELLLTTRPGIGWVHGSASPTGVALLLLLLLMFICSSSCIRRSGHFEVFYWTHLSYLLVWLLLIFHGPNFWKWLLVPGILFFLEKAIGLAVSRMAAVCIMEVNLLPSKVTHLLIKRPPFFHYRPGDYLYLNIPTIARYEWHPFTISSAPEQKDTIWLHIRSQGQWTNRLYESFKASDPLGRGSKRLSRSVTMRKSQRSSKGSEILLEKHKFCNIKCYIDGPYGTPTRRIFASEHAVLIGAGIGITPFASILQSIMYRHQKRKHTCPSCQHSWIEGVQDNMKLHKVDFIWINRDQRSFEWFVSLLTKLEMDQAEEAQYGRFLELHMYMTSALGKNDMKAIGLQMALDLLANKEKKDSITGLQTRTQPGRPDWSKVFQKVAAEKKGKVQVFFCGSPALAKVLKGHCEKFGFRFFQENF
NADPH oxidase 4 (Homo sapiens), sequence (Q9NPH5 whole entry, looked up): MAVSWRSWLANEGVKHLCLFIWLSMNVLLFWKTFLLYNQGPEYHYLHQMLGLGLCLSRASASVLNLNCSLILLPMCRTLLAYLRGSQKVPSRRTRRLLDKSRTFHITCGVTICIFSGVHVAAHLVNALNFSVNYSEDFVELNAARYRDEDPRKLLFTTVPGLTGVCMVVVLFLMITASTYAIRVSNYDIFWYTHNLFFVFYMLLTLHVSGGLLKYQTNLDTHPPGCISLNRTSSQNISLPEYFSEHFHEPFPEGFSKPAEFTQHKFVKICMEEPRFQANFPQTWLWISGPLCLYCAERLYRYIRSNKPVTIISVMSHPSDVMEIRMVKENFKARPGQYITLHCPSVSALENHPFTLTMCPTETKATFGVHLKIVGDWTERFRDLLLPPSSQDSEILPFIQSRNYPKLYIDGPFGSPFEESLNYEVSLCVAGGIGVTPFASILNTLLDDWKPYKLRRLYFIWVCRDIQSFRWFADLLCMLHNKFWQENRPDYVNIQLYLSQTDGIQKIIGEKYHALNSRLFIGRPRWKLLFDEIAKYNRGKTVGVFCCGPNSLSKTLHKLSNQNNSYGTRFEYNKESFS
NADPH oxidase 2 (Homo sapiens), sequence (P04839 whole entry, looked up): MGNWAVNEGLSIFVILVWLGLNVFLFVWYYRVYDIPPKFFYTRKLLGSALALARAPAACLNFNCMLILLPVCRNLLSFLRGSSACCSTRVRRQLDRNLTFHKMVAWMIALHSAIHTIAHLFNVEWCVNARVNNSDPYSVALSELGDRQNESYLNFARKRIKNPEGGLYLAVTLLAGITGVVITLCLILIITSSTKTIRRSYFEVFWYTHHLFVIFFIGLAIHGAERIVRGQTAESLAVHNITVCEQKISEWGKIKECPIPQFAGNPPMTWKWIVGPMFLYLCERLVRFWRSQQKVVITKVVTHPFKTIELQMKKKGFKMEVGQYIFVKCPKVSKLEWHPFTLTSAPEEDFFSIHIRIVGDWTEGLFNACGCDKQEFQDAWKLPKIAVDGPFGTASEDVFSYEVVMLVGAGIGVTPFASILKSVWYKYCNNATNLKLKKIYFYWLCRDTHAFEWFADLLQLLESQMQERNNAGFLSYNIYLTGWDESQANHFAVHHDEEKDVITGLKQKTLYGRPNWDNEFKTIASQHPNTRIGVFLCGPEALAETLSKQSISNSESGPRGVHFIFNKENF

On to `C=CC[C@]1(C(=O)N2CCOCC2)N=C(c2ccc(OCCCO)cc2)O[C@H]1c1ccccc1CN=[N+]=[N-]`, for which the z-score in test [1] was 0.434 (inactive); in test [3], 27.9 (active); in test [4], 23.1 (active); in test [5], 3.57 (inactive); in test [6], 1.89 (inactive); in [7], -0.0698. Besides, the z-score in test [8] was 1.4 (inactive); in [9] it was 0.226 (inactive); in [10], -1.32; in [11] it was 0.762; in [12], 0.399; in [13], 1.65. In addition, the z-score was -0.0728 in [14]; -1.62 in test [15]; 1.48 in [16]; 0.114 (inactive) in test [17]; -0.977 in test [18]; -0.508 in [19]. For the same compound, in test [20], the z-score is -0.119 (inactive). Besides, in test [2], the composite z-score is 0.483.

On to `COCCCNC(=O)[C@@]1(Cc2ccccc2)COC(c2ccc(OCCCO)cc2)=N1`, for which the z-score was 1.76 (inactive) in [1]; 22 (active) in [3]; 4.97 (inactive) in test [4]; 1.12 (inactive) in test [5]; 1.04 (inactive) in [6]; -0.194 in test [7]. The z-score was -1.25 (inactive) in test [8]; 1.05 (inactive) in test [9]; -0.909 in [10]; 0.654 in test [11]; -0.598 in test [12]; 1.02 in test [13]. The z-score in [14] was -0.35; in [15], -1.04; in test [16], -1.11; in test [17], 0.154 (inactive); in [18] it was -0.367; in test [19], -0.693. Besides, in test [20], the z-score was 0.244 (inactive). In [2], the composite z-score was 1.1.

For the compound `O=[N+]([O-])c1ccc(C[n+]2ccc(-c3ccc(CO)cc3)cc2)o1`, the z-score in test [1] is -1.32 (inactive); in test [3] it was 1.34 (inactive); in [4], 0.199 (inactive); in [5], 0.495 (inactive); in test [6], -0.139 (inactive); in test [7], -0.103. The z-score was 0.0654 (inactive) in test [8]; -0.765 (inactive) in [9]; -3.73 in test [10]; 0.0994 in [11]; 0.511 in [12]; -1.19 in [13]. Also, the z-score in test [14] was 0.266; in test [15] it was -1.19; in test [16], -1.48; in [17] it was -0.886 (inactive); in test [18], 0.187; in test [19] it was -0.425. For the same compound, the z-score in [20] is -0.335 (inactive). Also, in test [2], the composite z-score was -0.0764.

Take `COCCOC(=O)N1C(=O)[C@@]2(c3cc(C#CCNC(N)=O)ccc31)[C@H](C(=O)N1CCCCCCC1)[C@H]1C(=O)O[C@H](c3ccccc3)[C@H](c3ccccc3)N1[C@@H]2c1ccc(OCCO)cc1`: the z-score in [1] was 0.0904 (inactive); in test [3] it was 4.45 (inactive); in [4], 1.89 (inactive); in [5], 1.99 (inactive); in test [6] it was 1.25 (inactive); in test [7], 0.437. For the same compound, the z-score in [8] was 1.53 (inactive); in [9], 1.25 (inactive); in test [10], 0.0911; in [11] it was 0.626; in test [12], 0.636; in test [13] it was 1.46. Further, the z-score was 0.246 in [14]; 1.01 in [15]; -1.47 in test [16]; -2.15 (inactive) in test [17]; -0.764 in test [18]; -1.75 in test [19]. For the same compound, in test [20], the z-score was -0.619 (inactive). Moreover, the composite z-score in test [2] was 0.174.

As to `CN(C)CCCCNC(=O)[C@H]1C[C@H]2C(=O)N[C@@H](CCCC[N+](C)(C)C)C(=O)N2[C@H]1c1cccc(OCCO)c1`, the z-score in [1] was 0.125 (inactive); in test [3], 3.16 (inactive); in test [4], 0.77 (inactive); in test [5], 0.675 (inactive); in test [6] it was 0.178 (inactive); in test [7], -0.294. In addition, the z-score in [8] is 2.19 (inactive); in [9], 1.58 (inactive); in test [10], 1.26; in test [11] it was -0.532; in [12], 0.067; in test [13] it was -0.491. Besides, the z-score is -0.845 in test [14]; 0.54 in [15]; -1.18 in [16]; -0.333 (inactive) in [17]; -0.674 in test [18]; -0.448 in test [19]. Moreover, in test [20], the z-score was 0.0625 (inactive). The composite z-score in test [2] came out at 0.145.

The record behind these values is PubChem BioAssay.
